PubChem BioAssay (NCI)
The panel holds about 83,000 compounds, 20% with a hit somewhere; the sample as a whole holds those more often.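 Testing used 96-well plates and a 48-hour single-concentration exposure. Example: -40 means 40% of the starting cells died.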 The source made the active and inactive calls. The calls were made as follows: active = growth percent below 10; inactive = the rest.

Tested on: SNB-75 CNS
Assay: NCI-60 one-dose screen, 48 h (100 = growth as untreated, 0 = no growth, -100 = all killed)
Details: 10 µM

| Compound | growth |
| --- | --- |
| Cc1ccc(C(=O)NCCCNc2nc(Nc3ccc(N4CCN(C)CC4)cc3)nc3ccsc23)cc1 | 71.9% (inactive) |
| O=C(c1ccc(-n2c(=O)[nH]c3ccccc3c2=O)cc1)N1CCOCC1 | 80.9% (inactive) |
| O=S(=O)(c1ccc(Cl)cc1)c1nc(-c2ccccc2)oc1S(=O)(=O)c1ccc(Cl)cc1 | 76.5% (inactive) |
| Cc1ccc(C(C)C)cc1NC(=O)c1ccccc1N(C)C | 112% (inactive) |
| COc1ccc2[nH]c(O)c(N=NC(=O)COc3ccc(NC(=O)Nc4ccc(Cl)c(Cl)c4)cc3)c2c1 | -37% (active) |
| COc1cccc(-c2nn(-c3ccccc3)cc2-c2ccnc(NCCCNC(=O)Nc3ccc(F)cc3)c2)c1 | 0.286% (active) |
| CN1CCN(c2ccc(Nc3nc(NCCCNC(=O)c4ccc(F)cc4)c4sccc4n3)cc2)CC1 | 108% (inactive) |
| CC1(C)CC[C@]2(C(=O)Nc3ccccc3)CC[C@]3(C)C(=CC[C@@H]4[C@@]5(C)CC[C@H](N)C(C)(C)[C@@H]5CC[C@]43C)[C@H]2C1 | 95.6% (inactive) |
| C[C@H]1[C@H](C)CC[C@]2(COC(=O)CCC(=O)NCC#CCN3CCNCC3)CC[C@]3(C)C(=CC[C@@H]4[C@@]5(C)CCCNC(C)(C)[C@@H]5CC[C@]43C)[C@H]12 | 82.2% (inactive) |
| O=C(Nc1ccncc1)c1ccc(-n2c(=O)[nH]c3ccccc3c2=O)cc1 | 107% (inactive) |
| Cc1ccc(C(C)C)cc1NC(=O)c1ccccc1O | 46.4% (inactive) |
| CCCS(=O)(=O)c1oc(-c2ccc(F)cc2)nc1S(=O)(=O)c1ccc(F)cc1 | 53.4% (inactive) |
